HSF1 inh = HSF1 inhibition | activity change, negative = inhibition, % at 7.5 µM (by protocol) | NIH3T3-HGL HSE-luciferase, MG132-induced, luminescence 8 h; hits give low values | AID 2098 | 300,000 tested, 0.77% active;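 active = more than half of replicate wells show activity change below -50%, luminescence cut by over half; inconclusive = some wells, but at most half, below -50%; inactive = no replicate well below -50%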;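 note: luciferase reports HSF-1 transcriptional activity via heat shock element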
HSP90 refold inh = blocks HSP90-mediated luciferase refolding in reticulocyte lysate; 290,000 tested, 0.91% active; inhibition, % at 5.6 µM; Rabbit reticulocyte lysate, luciferase refolding luminescence, 3 h; AID 1789;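 active = inhibition above the screen-wide mean plus 3 SD, computed separately per campaign, cut at about 16% in these data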;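 note: inhibitors lower the luminescence because luciferase stays unfolded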
HSF1 activator = increases HSF-1 driven luciferase reporter signal. NIH3T3-HGL HSF-1 luciferase reporter, MG132, 8 h; 100% = twice DMSO control signal. activation, % at 9 µM. 300,000 tested, 1.7% active;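 active = mean replicate activation of at least 50% with a set share of replicates each reaching 50%; inconclusive = only one of those two conditions met; inactive = mean below 50% and too few replicates reaching it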
NR0B1 inh = inhibits human nuclear receptor DAX1 | 340,000 tested, 0.99% active | inhibition, % at 6.75 µM | HEK293 Gal4-DAX1 luciferase reporter, luminescence | P51843;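 active = inhibition above the mean over all tested compounds plus 3 SD, cut at about 4.2% in these data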;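 note: inhibition shows as a rise in luminescence from relieved DAX1 repression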
AHR activator = activators of human aryl hydrocarbon receptor | AHR-responsive luciferase reporter cells, luminescence | activation, % at 5 µM | 320,000 tested, 2.5% active; in the data active = activation above about 47%
Target sequence (P35869 whole entry, looked up): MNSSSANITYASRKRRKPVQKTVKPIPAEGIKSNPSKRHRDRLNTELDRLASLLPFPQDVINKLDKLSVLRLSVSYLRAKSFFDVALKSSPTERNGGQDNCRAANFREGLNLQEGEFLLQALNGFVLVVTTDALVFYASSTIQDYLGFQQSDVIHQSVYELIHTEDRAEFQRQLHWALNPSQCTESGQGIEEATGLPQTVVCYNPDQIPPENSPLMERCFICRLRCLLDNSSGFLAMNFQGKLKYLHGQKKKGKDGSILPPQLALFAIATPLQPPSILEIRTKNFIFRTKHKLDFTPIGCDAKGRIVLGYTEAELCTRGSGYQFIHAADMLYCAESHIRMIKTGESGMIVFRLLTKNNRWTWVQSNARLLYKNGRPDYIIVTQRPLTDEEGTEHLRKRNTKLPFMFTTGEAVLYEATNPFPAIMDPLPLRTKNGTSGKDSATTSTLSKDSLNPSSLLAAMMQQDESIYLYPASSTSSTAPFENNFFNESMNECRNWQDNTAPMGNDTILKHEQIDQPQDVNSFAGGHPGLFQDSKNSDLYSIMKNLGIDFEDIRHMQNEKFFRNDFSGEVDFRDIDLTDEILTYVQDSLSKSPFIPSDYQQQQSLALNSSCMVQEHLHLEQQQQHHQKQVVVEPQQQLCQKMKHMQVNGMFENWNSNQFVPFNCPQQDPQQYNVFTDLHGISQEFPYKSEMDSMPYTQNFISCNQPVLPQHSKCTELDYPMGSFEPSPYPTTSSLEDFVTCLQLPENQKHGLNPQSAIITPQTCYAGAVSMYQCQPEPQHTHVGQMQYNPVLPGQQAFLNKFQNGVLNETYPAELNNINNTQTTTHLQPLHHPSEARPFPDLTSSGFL
FXN GAA850 act = frataxin GAA850 promoter activation. HEK293 lucGAA850 FXN promoter luciferase reporter, 24 h; percent of 10 µM SAHA response. activation, % at 6 µM. 360,000 tested, 0.56% active. AID 540364;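 active = activation above the average of all compounds screened plus 3 SD, cutoff fixed separately per campaign, cut at about 7.5% in these data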
A number is an active result; i = inactive; ? = inconclusive; nt = no result given. Most compounds without a hit are left out; they make up all but 5.9% or so of the library.

SMILES	HSF1 inh	HSP90 refold inh	HSF1 activator	NR0B1 inh	AHR activator	FXN GAA850 act
Cn1nccc1C(=O)Oc1cccc(/C=N/NC(=O)c2ccccc2O)c1	i	i	i	i	69.5	i
Cc1sc(NC(=O)c2ccc(F)cc2)c(CN2CCCCCC2)c1C	i	i	56.5	i	i	i
Nc1ncnc2c1ncn2[C@@H]1O[C@H](CO)C[C@H]1O	i	nt	i	i	i	i
COc1ccccc1C(=O)/C=C/c1ccc(N2CCCCC2)c([N+](=O)[O-])c1	i	i	i	i	i	i
Brc1ccc(-c2nnc(-c3ccco3)o2)cc1	i	i	62.7	i	i	i
Cn1c(Nc2ccccc2)nc2ccccc21	i	i	i	i	i	i
C#CCNC(=O)C1=C[C@@H](C2CCCCC2)[C@H](CCCO)[C@@H](OCC)O1	i	i	i	5.3	i	i
CCCCCc1ccc(-c2ccc(/C=C/C(=O)O)cc2)nc1	i	i	i	i	i	i
O=C(O)C1=CCNCC1	i	nt	i	i	i	i
C/C(=N\N1C(=O)c2ccccc2NC1c1ccco1)c1ccccc1O (stereo unspecified)	i	i	i	6.1	i	i
O=C(N/N=C/c1cccnc1)c1[nH]ncc1Br	i	i	i	i	i	i
CCOc1ccc(-c2nc(CSCC(=O)NCc3ccco3)c(C)o2)cc1	-72.1	i	i	i	i	i
COc1ccc(/C=N/NC(=O)c2ccc3c(c2)OCCO3)cc1[N+](=O)[O-]	-79.6	i	i	i	i	i
Cn1nnnc1Sc1ncnc2scc(-c3ccc(F)cc3)c12	i	i	62.4	i	i	i
O=c1oc(-c2ccc(Cl)cc2[N+](=O)[O-])nc2ccccc12	nt	nt	nt	i	nt	i
COc1ccc(Cl)cc1NC(=O)c1noc(C)c1[N+](=O)[O-]	i	i	i	i	55	i
COC(=O)[C@@H](Cc1ccccc1)NC(=O)NCCc1ccc(OC)c(OC)c1	i	i	i	4.3	i	i
Clc1ccc2c(c1)[C@H]1OCC[C@H]1[C@@H](c1ccco1)N2	i	i	69.8	i	i	i
COc1ccc(NC2=C(Cl)C(=O)N(CCc3ccccc3)C2=O)cc1	i	i	59	i	i	i
O=[N+]([O-])c1ccc(O)c(Nc2ncnc3ccc(Br)cc23)c1	i	i	i	i	75	i
Cc1ccc(C(=O)NC2CCCN(c3ccc(C(F)(F)F)cn3)C2)cn1 (stereo unspecified)	i	i	54	i	i	i
O=C(CSc1nccn1Cc1ccco1)Nc1cccc(F)c1	-74.1	i	i	i	i	i
CC(C)(C)C(=O)Nc1ccccc1C(=O)NCCC(=O)Nc1ccccc1	i	nt	i	i	i	i
Cc1cccc(-n2c(O)cnc2Nc2nc(C)cc(C)n2)c1	i	i	i	nt	64.8	i
C/C(=C\C(=O)c1ccc(C)o1)Nc1ccc2c(c1)OCO2	i	i	i	i	i	i
SMILES	HSF1 inh	HSP90 refold inh	HSF1 activator	NR0B1 inh	AHR activator	FXN GAA850 act
COc1ccc(-c2nnn(CC(=O)N(CCCN3CCOCC3)C(C(=O)NC3CCCC3)c3ccco3)n2)cc1 (stereo unspecified)	i	i	i	5.2	i	i
O=C(Nc1ccc(N2CCN(C(=O)c3ccco3)CC2)cc1)c1ccco1	i	i	i	i	i	i
Cc1cc(C)c(S(=O)(=O)N/N=C/c2ccc3c(c2)OCO3)c(C)c1	-55.4	i	i	i	nt	i
Nc1ccccc1O	nt	nt	nt	i	73.6	i
COc1cc(/C=N/NC(=S)NC2CC3C=CC2C3)cc(OC)c1OC (stereo unspecified)	i	i	164	nt	i	i
C=CCC(Nc1ccccc1)c1ccc(OC)c(OC)c1 (stereo unspecified)	-63	i	i	nt	i	nt
COc1ccc2nc(NNC(=O)c3cc(=O)c4ccccc4o3)sc2c1	i	i	i	i	73	i
Cc1ccc(-c2cc(C(=O)N/N=C/c3c(C)nn(C)c3C)c3ccccc3n2)cc1C	i	i	i	i	61.2	i
Brc1ccc(N=NNc2ccccc2)cc1	i	i	i	i	57.6	i
CN(c1ccccc1)c1ncccn1	-88.6	nt	i	nt	i	i
Cc1nc2cc(NC(=O)Nc3cccc([N+](=O)[O-])c3)ccc2n1C	i	i	54	i	i	i
c1ccc(-c2nc3c4ccccc4ccn3c2CN2CCOCC2)cc1	i	i	i	i	i	i
Nc1c(-c2ccccc2)n[nH]c1-c1ccccc1	i	i	i	i	134.4	i
CCOc1cc(C(=O)N/N=C/C(Br)=C/c2ccccc2)cc(OCC)c1OCC	i	i	87	i	i	i
O=C(CCN1C(=O)[C@@H]2Cc3ccccc3CN2C1=O)Nc1cccc(F)c1	i	i	i	i	i	i
Cc1ccc(S(=O)(=O)N[C@H](C(=O)N2CCC(C(=O)N[C@@H](CC(=O)O)C(=O)O)CC2)C(C)C)cc1	i	i	i	8.8	i	i
Cc1ccccc1C(=O)Nc1ccccc1-n1cccc1	i	i	i	i	i	i
CC1=C(C(=O)OCCc2ccccc2)C(c2ccsc2)NC(=O)N1C (stereo unspecified)	i	i	i	4.5	i	i
C[C@@H]1CN([C@H](C)CO)C(=O)CCCn2cc(nn2)CO[C@H]1CN(C)S(=O)(=O)c1ccccc1	nt	nt	nt	i	nt	i
COc1ccc2[nH]c(C(=O)N/N=C/c3ccccc3OC)cc2c1	i	i	i	i	i	i
COc1ccccc1/C=C(\C)C(=O)c1c(C)cc(C)[nH]c1=O	i	i	57	i	i	i
CCCCn1c(N)nc2ccccc21	-71.2	i	i	i	i	i
Cn1c(=O)c2cc(NC(=O)NCCc3cccs3)ccc2n1-c1ccc(C(C)(C)C)cc1	nt	nt	nt	nt	nt	i
CCCCN(C(=O)Cc1ccc(S(=O)(=O)N2CCOCC2)s1)c1c(N)n(CCCC)c(=O)[nH]c1=O	i	nt	i	i	i	i
Nc1ccc2ccccc2c1N=Nc1ccccc1	nt	nt	nt	i	nt	i
SMILES	HSF1 inh	HSP90 refold inh	HSF1 activator	NR0B1 inh	AHR activator	FXN GAA850 act
CCCCn1c(N)c(N(Cc2ccccc2OC)C(=O)c2ccc([N+](=O)[O-])s2)c(=O)[nH]c1=O	i	nt	i	i	i	i
COc1ccccc1-c1nnc(SC2CCc3ccccc3NC2=O)s1 (stereo unspecified)	-52	i	i	i	i	i
Cc1noc(C)c1CCC(=O)Nc1c(C(C)C)cccc1C(C)C	nt	nt	nt	i	i	i
O=[N+]([O-])c1cccc(-c2nc(-c3ccccn3)no2)c1	i	i	54	i	68	i
CC(=O)N1c2ccc(S(=O)(=O)NCC3CCC(C(=O)NCc4ccco4)CC3)cc2CC1C (stereo unspecified)	i	i	i	i	i	i
Cc1cn([C@H]2C[C@H](O)[C@@H](CNC/C=C/c3ccccc3[N+](=O)[O-])O2)c(=O)[nH]c1=O	nt	nt	nt	i	nt	i

Screening results deposited in PubChem BioAssay by several laboratories.
